Holding throughout (assay): PBM binding z-score (relative to random genomic background probes); higher = stronger binding; sequences stand for … in GC…GCGATTGACAGCGTAGAATGAAGG
Assay [1] concerns FXR:RXRa (NR concentration 270 nM, RXRa partner concentration 90 nM). The method, boiled down: (§1)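 Each nuclear receptor dimer, without ligand, was incubated for 1 h on custom Agilent 4×180K protein-binding microarrays. Binding was detected with antibodies against each partner (one per run), and scanned fluorescence was regression-normalized. The binding z-scores are referenced to random human genomic background probes.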

The test system of assay [2] is LXRa:RXRa (NR concentration 270 nM, RXRa partner concentration 90 nM). The method, boiled down:
as §1

Assay [3] relates to LXRa homodimer (NR concentration 270 nM). The method, boiled down:
as §1

The test system of assay [4] is LXRb:RXRa (NR concentration 270 nM, RXRa partner concentration 90 nM). The method in brief: as §1
Assay [5] concerns LXRb homodimer (NR concentration 270 nM). The method in brief:
as §1

Assay [6] has as its system PPARa:RXRa (NR concentration 270 nM, RXRa partner concentration 90 nM). The method in brief:
as §1

Assay [7] deals with PPARg:RXRa (NR concentration 180 nM, RXRa partner concentration 90 nM). The method in brief: as §1
For assay [8], the system named is PPARg:RXRa 270nM:90nM, anti-RXR (NR concentration 270 nM, RXRa partner concentration 90 nM). The method, boiled down: as §1
Assay [9] deals with PPARg:RXRa 30nM:10nM, anti-RXR (NR concentration 30 nM, RXRa partner concentration 10 nM). The method in brief: as §1
The subject of assay [10] is PPARg:RXRa 90nM:30nM, anti-RXR (NR concentration 90 nM, RXRa partner concentration 30 nM). The method in brief:
as §1

In assay [11] the test system is PPARg:RXRa DBDmut IVT, anti-RXR (DBD mutation: RXRa K156A/R161A, NR concentration 270 nM, RXRa partner concentration 90 nM). The method, boiled down:
as §1

In assay [12] the test system is PPARg:RXRa IVT, anti-PPARg (NR concentration 270 nM, RXRa partner concentration 90 nM). The method, boiled down:
as §1

Assay [13] relates to PPARg DBDmut:RXRa IVT, anti-PPARg (DBD mutation: PPARg1 K132A/R137A, NR concentration 270 nM, RXRa partner concentration 90 nM). The method, boiled down: as §1
Assay [14] deals with PPARg DBDmut IVT, anti-PPARg (DBD mutation: PPARg1 K132A/R137A, NR concentration 270 nM). The method, boiled down:
as §1

For assay [15], the system named is PPARg homodimer (NR concentration 180 nM). The method in brief: as §1
Assay [16] deals with PXR:RXRa (NR concentration 270 nM, RXRa partner concentration 90 nM). The method in brief: as §1
For assay [17], the system named is PXR homodimer (NR concentration 270 nM). The method, boiled down:
as §1

Assay [18] has as its system RARa:RXR (NR concentration 270 nM, RXRa partner concentration 90 nM). The method, boiled down: as §1
The subject of assay [19] is RARa homodimer (NR concentration 270 nM). The method in brief: as §1
For assay [20], the system named is RARb:RXRa (NR concentration 270 nM, RXRa partner concentration 90 nM). The method in brief:
as §1

For 7 sequences, PBM binding z-score results are on record in the supplement of paper PMC6555819.

With AGAACGAGGGCACTCTGAGTTGATAGCAGAGTAG, the PBM binding z-score in assay [1] is 0.473; in assay [2], 0.561; in [3], -0.613; in assay [4], -0.0145; in [5] it was -0.411; in assay [6], 1.35. Further, the PBM binding z-score in [7] is 1.21; in [8], 1.19; in assay [9] it was -0.0176; in assay [10], 0.277; in assay [11], 3.52; in assay [12], 2.74. Further, the PBM binding z-score in assay [13] was 0.243; in assay [14] it was -0.0516; in [15], -0.209; in assay [16], 1.14; in assay [17], -0.0913; in assay [18] it was 0.301. The PBM binding z-score in [19] was -0.677; in assay [20], 1.84.
With CGTCCAAGGTCAATGTCAGTGAAAGAGACTCGAA, the PBM binding z-score in [1] was found to be 6.7; in [2], 4.8; in assay [3], 0.641; in [4] it was 3.88; in assay [5] it was 1.05; in assay [6] it was 5.35. For the same sequence, the PBM binding z-score in [7] amounted to 4.26; in assay [8] it was 4.46; in [9] it was 1.3; in assay [10], 2.57; in assay [11], 2.67; in [12] it was 3.14. Besides, the PBM binding z-score in assay [13] is -0.322; in assay [14] it was -0.37; in assay [15], 2.27; in assay [16] it was 3.36; in [17], 1.18; in assay [18], 3.8. Moreover, the PBM binding z-score in assay [19] worked out at 0.639; in assay [20], 4.85.
As for CTTCGGAGGACAGAAGGTCAGAGCTGTCCGCTTT, the PBM binding z-score in assay [1] is 1.6; in [2], 1.84; in [3], -0.0247; in assay [4], 0.975; in [5], -0.772; in assay [6], 1.85. Also, the PBM binding z-score is -0.0897 in [7]; 1.07 in assay [8]; -0.905 in assay [9]; 0.484 in assay [10]; 0.227 in assay [11]; 0.203 in assay [12]. Also, the PBM binding z-score was -0.826 in assay [13]; -2.02 in assay [14]; 1.51 in assay [15]; 1.56 in assay [16]; -0.691 in [17]; 2.18 in [18]. Besides, the PBM binding z-score in assay [19] was -0.152; in [20] it was 3.17.
For the sequence TCGAGTAGGTTAGGGGCATGCAGAATGGCGTCGA, the PBM binding z-score in assay [1] is 0.354; in assay [2], 0.125; in assay [3], -0.474; in [4], 0.49; in assay [5], -0.161; in assay [6], 1.29. Also, the PBM binding z-score in assay [7] was determined as 0.641; in [8], 1.68; in [9], 0.979; in assay [10] it was 1.27; in assay [11] it was 1.92; in [12] it was 1.32. In addition, the PBM binding z-score is -0.639 in assay [13]; -1.3 in assay [14]; 0.568 in assay [15]; 0.108 in [16]; -0.44 in [17]; 0.383 in [18]. In addition, the PBM binding z-score was -0.355 in assay [19] and 1.2 in assay [20].
As to AGTCTAAGTTCACTAGGTAACGTAAGATTCAGCT, the PBM binding z-score in [1] stood at 2.84; in assay [2], 3.02; in assay [3], 0.822; in [4], 1.84; in assay [5] it was 0.221; in assay [6], 3.63. Also, the PBM binding z-score in assay [7] turned out to be 2.98; in assay [8], 3.85; in [9] it was 1.57; in [10] it was 3.02; in assay [11] it was 2.75; in [12] it was 3.66. Also, the PBM binding z-score in [13] turned out to be 0.895; in [14] it was 1.1; in [15], 1.24; in assay [16] it was 3.63; in [17] it was 4.11; in assay [18], 1.93. Also, the PBM binding z-score was 0.914 in [19] and 3.58 in assay [20].
For the sequence GCGACTGGGGCATCAGCACGTTACCATAACTTAA, the PBM binding z-score in assay [1] was -0.278; in assay [2], -0.417; in assay [3], -0.429; in [4] it was 0.31; in assay [5] it was -0.932; in assay [6], 0.476. The PBM binding z-score in assay [7] is 0.927; in assay [8] it was 0.64; in [9] it was -0.0937; in [10] it was 0.15; in assay [11] it was 3.89; in assay [12], 3. The PBM binding z-score in assay [13] is 0.00267; in assay [14] it was -0.723; in assay [15] it was -0.048; in [16], -0.493; in [17], -0.113; in assay [18], -0.399. Also, the PBM binding z-score in [19] is -0.0529; in assay [20], 0.327.
Regarding CCGACTGGGGCATAAAGGTTACCATACCATCCGG, the PBM binding z-score in assay [1] is 0.385; in assay [2], 0.747; in assay [3], -0.0869; in assay [4], 0.923; in assay [5] it was -0.959; in assay [6] it was 2.47. Further, the PBM binding z-score in [7] was determined as 3.04; in assay [8], 3.77; in assay [9], 2.08; in assay [10], 3.81; in assay [11], 1.89; in assay [12], 3.25. Moreover, the PBM binding z-score in [13] was -0.548; in assay [14] it was -1.23; in assay [15] it was 1.42; in assay [16], 1.3; in assay [17], -0.303; in assay [18], 1.83. Further, the PBM binding z-score in [19] was 0.301; in [20] it was 1.89.
